# Measured values from PubChem BioAssay (NCATS).
# Inconclusive results are not listed. The source made the active and inactive calls. Unless noted, the call rests on the fitted dose curve; in most records, active means well fitted inhibition curve with a large enough effect; inconclusive means small, poorly fitted or top-dose-only effect; inactive means flat fitted curve, though single readings scatter.
# Tests used:
# [1] = qHTS profiling for inhibitors of Plasmodium falciparum proliferation (AID 504749);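 further: 0% = DMSO vehicle and full inhibition = artemisinin control; nearly all actives have a fitted effect of over 60% in size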; conditions: P. falciparum in erythrocytes, SYBR Green DNA, 72 h
# Summary of the method: (§1)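 Fluorescence of SYBR Green-bound parasite DNA, read at 485/535 nm, served as the growth measure. Infected erythrocytes were cultured with compound 72 h; artemisinin (0.29 uM) and DMSO wells defined the normalization range.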
# 3D7 = test: as above; conditions: P. falciparum in erythrocytes, SYBR Green DNA, 72 h; series mostly up to 28.7 µM
# Summary of the method: as §1
# 7G8 = test: as above; conditions: P. falciparum in erythrocytes, SYBR Green DNA, 72 h; series mostly up to 28.7 µM
# Summary of the method: as §1
# AA1029 = test: as above; conditions: P. falciparum in erythrocytes, SYBR Green DNA, 72 h; series mostly up to 28.7 µM
# Summary of the method: as §1
# AS120 = test: as above; conditions: P. falciparum in erythrocytes, SYBR Green DNA, 72 h; series mostly up to 28.7 µM
# Summary of the method: as §1
# [2] = qHTS drug screen for cell cycle checkpoint inhibitors in PARPi-resistant BRCA-mutant ovarian cancer cell lines. (AID 1963452; calls by dose curve); conditions: PEO1/OlaR viability, CellTiter-Glo luminescence, 96 h, stronger effect = lower value
# Summary of the method: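 PEO1, PEO4 and PEO1/OlaR ovarian cancer cells, 600 per well, exposed 96 h at 37C to a dilution series. Viability read by CellTiter-Glo luminescence, normalized to DMSO and empty wells; activity summarized as Z-AUC.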
# [3] = at 28.7 µM (top of the series), parasite line A
# [4] = at 28.7 µM (top of the series), parasite line B
# [5] = measured here: PEO1 parental Z-AUC
structure (smiles),measurement,setting,value
O=C(O)c1cc2cc(Cc3cccnc3)ccc2o1,"activity, negative = inhibition",[1]; [3],9.24% (inactive)
same,"activity, negative = inhibition",[1]; [4],5.6% (inactive)
same,Potency,3D7,inactive
same,Potency,7G8,inactive
same,Potency,AA1029,inactive
same,Potency,AS120,inactive
COc1cccc2c1C(=O)c1c(O)c3c(c(O)c1C2=O)C[C@@](O)(C(=O)CO)C[C@@H]3O[C@H]1C[C@H](N)[C@H](O)[C@H](C)O1,Z-AUC,[2],-0.906 (inactive)
same,Z-AUC,[2]; [5],-0.971
same,Z-AUC,[2]; measured here: PEO4 Z-AUC,-0.369
CCn1cc(C(=O)O)c(=O)c2cnc(N3CCCC3)nc21,"activity, negative = inhibition","[1]; at 12.8 µM (top of the series), parasite line A",-13.8% (inactive)
same,"activity, negative = inhibition","[1]; at 12.8 µM (top of the series), parasite line B",2.72% (inactive)
same,Potency,3D7,inactive
same,Potency,7G8,inactive
same,Potency,AA1029,inactive
same,Potency,AS120,inactive
CN(C)CC/C=C1/c2ccccc2COc2ccc(CC(=O)O)cc21,Z-AUC,[2],-0.218 (inactive)
same,Z-AUC,[2]; [5],0.35
same,Z-AUC,[2]; measured here: PEO4 Z-AUC,-0.471
C[C@]12C=CC(=O)C=C1CC[C@@H]1[C@@H]2[C@@H](O)C[C@@]2(C)[C@H]1CC[C@]2(O)C(=O)CO,Z-AUC,[2],-0.821 (inactive)
same,Z-AUC,[2]; [5],0.0884
same,Z-AUC,[2]; measured here: PEO4 Z-AUC,-0.444
CC/C(=C(/CC)c1ccc(O)cc1)c1ccc(O)cc1,Z-AUC,[2],-0.318 (inactive)
same,Z-AUC,[2]; [5],-0.188
same,Z-AUC,[2]; measured here: PEO4 Z-AUC,0.271
same,"activity, negative = inhibition",[1]; [4],-19.4% (inactive)
same,Potency,3D7,inactive
same,Potency,AA1029,inactive
same,Potency,AS120,inactive
C[C@]12CC[C@@H]3c4ccc(O)cc4CC[C@H]3[C@@H]1CC[C@@H]2O,Z-AUC,[2],0.573 (inactive)
same,Z-AUC,[2]; [5],0.0962
same,Z-AUC,[2]; measured here: PEO4 Z-AUC,0.419
same,"activity, negative = inhibition",[1]; [3],14.2% (inactive)
same,"activity, negative = inhibition",[1]; [4],10.8% (inactive)
same,Potency,3D7,inactive
same,Potency,7G8,inactive
same,Potency,AA1029,inactive
same,Potency,AS120,inactive
CC1(C)O[C@@H]2C[C@H]3[C@@H]4C[C@H](F)C5=CC(=O)C=C[C@]5(C)[C@H]4[C@@H](O)C[C@]3(C)[C@]2(C(=O)CO)O1,Z-AUC,[2],0.212 (inactive)
same,Z-AUC,[2]; [5],1.77
same,Z-AUC,[2]; measured here: PEO4 Z-AUC,0.487
C[C@]12CC[C@@H]3c4ccc(O)cc4CC[C@H]3[C@@H]1C[C@@H](O)[C@@H]2O,Z-AUC,[2],-0.032 (inactive)
same,Z-AUC,[2]; [5],0.00281
same,Z-AUC,[2]; measured here: PEO4 Z-AUC,0.225
Clc1ccc2c(c1)CCc1cccnc1C2=C1CCNCC1,"activity, negative = inhibition",[1]; [3],-8.94% (inactive)
same,"activity, negative = inhibition",[1]; [4],-21.2% (inactive)
CC(=O)OCC(=O)[C@@]12OC(C)(C)O[C@@H]1C[C@H]1[C@@H]3C[C@H](F)C4=CC(=O)C=C[C@]4(C)[C@@]3(F)[C@@H](O)C[C@@]12C,Z-AUC,[2],-0.667 (inactive)
same,Z-AUC,[2]; [5],0.136
same,Z-AUC,[2]; measured here: PEO4 Z-AUC,-0.783
